What all share (experiment): HT-SELEX; high values mean tight binding
Details in all cases: protein: recombinant; vector His6-GST; dsDNA, one strand shown

One test addresses T1, SALL4 ZFC4 WT (HT-SELEX) (Mus musculus, UniProt Q8BX22 870-940).
T1 sequence: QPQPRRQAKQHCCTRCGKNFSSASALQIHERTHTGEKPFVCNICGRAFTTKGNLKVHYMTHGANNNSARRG
In a few lines:
(§1)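 In triplicate selections of up to 6 cycles, purified recombinant mouse SALL4 zinc finger cluster 4 (residues 870–940, 1 µg) was incubated 10 min at room temperature with library DNA (1.5 µg, then 200 ng) in 100 µl of 10 mM Tris–HCl pH 7.5, 50 mM NaCl, poly(dI-dC) and DTT, and complexes were captured on Ni2+ beads, washed and PCR-amplified. Sequencing was done on MiSeq with scanning for 6-mers. The binding signal is each canonical k-mer's read fraction, reported as fold change against the initial random library.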

Test [1] concerns the target T2, SALL4 ZFC4 R900W (HT-SELEX) (Mus musculus, UniProt Q8BX22 870-940, R900W).
T2 sequence: T1 sequence with R31W
The procedure, abridged: as §1

The target in test [2] is T3, SALL4 ZFC4 G921D (HT-SELEX) (Mus musculus, UniProt Q8BX22 870-940, G921D).
T3 sequence: T1 sequence with G52D
The procedure, abridged: as §1

Substitutions are numbered along the chain they refer to.

As for AGCCAA, the binding signal in the test with SALL4 ZFC4 WT (HT-SELEX) is 0.49 ± 0.0194 fold-change vs cycle 0; in test [1] it was 0.55 ± 0.00629 fold-change vs cycle 0; in test [2] it was 0.698 ± 0.0739 fold-change vs cycle 0.

In the case of CTCACA, the binding signal was 0.786 ± 0.0522 fold-change vs cycle 0 in the test with SALL4 ZFC4 WT (HT-SELEX), 0.895 ± 0.0341 fold-change vs cycle 0 in test [1] and 0.9459 ± 0.00888 fold-change vs cycle 0 in test [2].

Take AACCAC: the figures for the binding signal (with SALL4 ZFC4 WT (HT-SELEX); in test [1]; in test [2]) were 0.74 ± 0.0275 fold-change vs cycle 0, 0.83 ± 0.0479 fold-change vs cycle 0 and 0.879 ± 0.0101 fold-change vs cycle 0, respectively.

For AGGTTC, the results for the binding signal (in the test with SALL4 ZFC4 WT (HT-SELEX); in test [1]; in test [2]) were 0.828 ± 0.0497 fold-change vs cycle 0, 0.972 ± 0.0561 fold-change vs cycle 0 and 1.02 ± 0.0282 fold-change vs cycle 0, respectively.

Turning to AAGTCT, the figures for the binding signal (with SALL4 ZFC4 WT (HT-SELEX); in test [1]; in test [2]) were 1.259 ± 0.00421 fold-change vs cycle 0, 1.4 ± 0.0184 fold-change vs cycle 0 and 1.38 ± 0.0691 fold-change vs cycle 0, respectively.

Consider ACGTTA, for which the binding signal with SALL4 ZFC4 WT (HT-SELEX) turned out to be 1.26 ± 0.034 fold-change vs cycle 0; in test [1] it was 1.37 ± 0.0435 fold-change vs cycle 0; in test [2] it was 1.29 ± 0.0362 fold-change vs cycle 0.

In the case of GAAACC, the binding signal with SALL4 ZFC4 WT (HT-SELEX) came out at 0.748 ± 0.0342 fold-change vs cycle 0; in test [1], 0.843 ± 0.0163 fold-change vs cycle 0; in test [2], 0.916 ± 0.0216 fold-change vs cycle 0.

Regarding CAACTA, the binding signal was found to be 1.19 ± 0.0469 fold-change vs cycle 0 with SALL4 ZFC4 WT (HT-SELEX), 1.31 ± 0.0705 fold-change vs cycle 0 in test [1] and 1.29 ± 0.0584 fold-change vs cycle 0 in test [2].

With GTAAGA, the binding signal with SALL4 ZFC4 WT (HT-SELEX) came to 1.45 ± 0.0375 fold-change vs cycle 0; in test [1] it was 1.6 ± 0.0704 fold-change vs cycle 0; in test [2] it was 1.42 ± 0.0981 fold-change vs cycle 0.

In the case of GTGAGA, the binding signal turned out to be 0.859 ± 0.0299 fold-change vs cycle 0 in the test with SALL4 ZFC4 WT (HT-SELEX), 0.971 ± 0.0233 fold-change vs cycle 0 in test [1] and 0.986 ± 0.0119 fold-change vs cycle 0 in test [2].

Take ATGTAA: the binding signal in the test with SALL4 ZFC4 WT (HT-SELEX) was found to be 2.3 ± 0.158 fold-change vs cycle 0; in test [1], 2.09 ± 0.134 fold-change vs cycle 0; in test [2], 1.83 ± 0.187 fold-change vs cycle 0.

Consider CTAAAG, for which the values for the binding signal (with SALL4 ZFC4 WT (HT-SELEX); in test [1]; in test [2]) were 1.22 ± 0.0556 fold-change vs cycle 0, 1.43 ± 0.0823 fold-change vs cycle 0 and 1.34 ± 0.112 fold-change vs cycle 0, respectively.

Regarding CAAGGC, the binding signal amounted to 0.301 ± 0.0203 fold-change vs cycle 0 with SALL4 ZFC4 WT (HT-SELEX), 0.371 ± 0.0118 fold-change vs cycle 0 in test [1] and 0.492 ± 0.0622 fold-change vs cycle 0 in test [2].

Regarding AAACCA, the results for the binding signal (in the test with SALL4 ZFC4 WT (HT-SELEX); in test [1]; in test [2]) were 1.14 ± 0.0582 fold-change vs cycle 0, 1.23 ± 0.0362 fold-change vs cycle 0 and 1.24 ± 0.0488 fold-change vs cycle 0, respectively.

Consider AGAGAC, for which the binding signal with SALL4 ZFC4 WT (HT-SELEX) came out at 0.8 ± 0.0496 fold-change vs cycle 0; in test [1], 0.927 ± 0.0137 fold-change vs cycle 0; in test [2], 0.985 ± 0.0357 fold-change vs cycle 0.

For AGTAGG, the binding signal with SALL4 ZFC4 WT (HT-SELEX) was determined as 0.864 ± 0.0537 fold-change vs cycle 0; in test [1] it was 0.972 ± 0.0557 fold-change vs cycle 0; in test [2] it was 0.989 ± 0.0263 fold-change vs cycle 0.

Regarding CACAAG, the binding signal was 0.713 ± 0.0143 fold-change vs cycle 0 with SALL4 ZFC4 WT (HT-SELEX), 0.853 ± 0.0253 fold-change vs cycle 0 in test [1] and 0.901 ± 0.0111 fold-change vs cycle 0 in test [2].

As to ACCTCG, the binding signal in the test with SALL4 ZFC4 WT (HT-SELEX) is 0.423 ± 0.0256 fold-change vs cycle 0; in test [1] it was 0.498 ± 0.00774 fold-change vs cycle 0; in test [2] it was 0.604 ± 0.0431 fold-change vs cycle 0.

Regarding CACTGG, the binding signal with SALL4 ZFC4 WT (HT-SELEX) is 0.426 ± 0.00956 fold-change vs cycle 0; in test [1], 0.508 ± 0.0154 fold-change vs cycle 0; in test [2], 0.615 ± 0.0147 fold-change vs cycle 0.

Consider CATCCG, for which the binding signal in the test with SALL4 ZFC4 WT (HT-SELEX) amounted to 0.395 ± 0.00447 fold-change vs cycle 0; in test [1], 0.448 ± 0.0185 fold-change vs cycle 0; in test [2], 0.567 ± 0.0534 fold-change vs cycle 0.

AGTCAA: the values for the binding signal (with SALL4 ZFC4 WT (HT-SELEX); in test [1]; in test [2]) were 1.21 ± 0.0262 fold-change vs cycle 0, 1.409 ± 0.0091 fold-change vs cycle 0 and 1.34 ± 0.0532 fold-change vs cycle 0, respectively.

CATAAA: the binding signal came to 2.36 ± 0.2 fold-change vs cycle 0 with SALL4 ZFC4 WT (HT-SELEX), 1.79 ± 0.0666 fold-change vs cycle 0 in test [1] and 1.6 ± 0.121 fold-change vs cycle 0 in test [2].

Take AATATT: the binding signal was determined as 5.49 ± 0.414 fold-change vs cycle 0 with SALL4 ZFC4 WT (HT-SELEX), 2.54 ± 0.119 fold-change vs cycle 0 in test [1] and 2.19 ± 0.255 fold-change vs cycle 0 in test [2].

For the sequence ACGCTA, the binding signal with SALL4 ZFC4 WT (HT-SELEX) is 0.566 ± 0.0296 fold-change vs cycle 0; in test [1], 0.638 ± 0.0194 fold-change vs cycle 0; in test [2], 0.754 ± 0.0468 fold-change vs cycle 0.

On to AATGCG, for which the binding signal with SALL4 ZFC4 WT (HT-SELEX) is 0.428 ± 0.0345 fold-change vs cycle 0; in test [1], 0.473 ± 0.0206 fold-change vs cycle 0; in test [2], 0.61 ± 0.0401 fold-change vs cycle 0.

Take ACCTCC: the binding signal came to 0.552 ± 0.031 fold-change vs cycle 0 with SALL4 ZFC4 WT (HT-SELEX), 0.625 ± 0.0479 fold-change vs cycle 0 in test [1] and 0.721 ± 0.0399 fold-change vs cycle 0 in test [2].

As to CTCGAA, the binding signal turned out to be 0.675 ± 0.0333 fold-change vs cycle 0 with SALL4 ZFC4 WT (HT-SELEX), 0.763 ± 0.0367 fold-change vs cycle 0 in test [1] and 0.838 ± 0.0207 fold-change vs cycle 0 in test [2].

For CAGCAG, the binding signal in the test with SALL4 ZFC4 WT (HT-SELEX) was found to be 0.333 ± 0.0334 fold-change vs cycle 0; in test [1], 0.387 ± 0.024 fold-change vs cycle 0; in test [2], 0.523 ± 0.0543 fold-change vs cycle 0.

Turning to AACACA, the binding signal with SALL4 ZFC4 WT (HT-SELEX) turned out to be 1.18 ± 0.0535 fold-change vs cycle 0; in test [1], 1.29 ± 0.058 fold-change vs cycle 0; in test [2], 1.27 ± 0.0417 fold-change vs cycle 0.

In the case of CTGGTC, the binding signal worked out at 0.403 ± 0.00696 fold-change vs cycle 0 with SALL4 ZFC4 WT (HT-SELEX), 0.499 ± 0.0159 fold-change vs cycle 0 in test [1] and 0.601 ± 0.0523 fold-change vs cycle 0 in test [2].

The values are drawn from PMC9838217, “Structure of SALL4 zinc finger domain reveals link between AT-rich DNA binding and Okihiro syndrome”.
